Reference: the supplement of paper PMC3334620
In all, about 33,000 sequences were measured (“E-score (-0.5 to 0.5)”: median about -0.04, highest 2% from about 0.36 on). This is one part of a sample in which the highest values are shown more often than they occur.

biological target: T1, Hmlalpha2 (UniProt P0CY09); assay: PBM E-score (8-mer binding enrichment) (E-score (-0.5 to 0.5)); higher = stronger / more preferred TF binding; conditions: protein concentration: 200 nM; construct: GST-full length
T1 sequence: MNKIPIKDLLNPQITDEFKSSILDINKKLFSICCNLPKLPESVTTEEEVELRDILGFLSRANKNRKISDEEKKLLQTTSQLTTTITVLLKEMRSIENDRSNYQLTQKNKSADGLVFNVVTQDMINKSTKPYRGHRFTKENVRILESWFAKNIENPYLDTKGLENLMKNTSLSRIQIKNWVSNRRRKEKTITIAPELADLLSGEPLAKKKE
Procedure: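 Universal 'all 10-mer' protein binding microarrays (Agilent AMADID 015681) probed with GST-tagged S. cerevisiae TFs (full-length or DBD) made by in vitro transcription/translation (PURExpress), about 100-200 nM. Bound TF was detected with fluorescent anti-GST. Each ungapped 8-mer (which stands for itself and its reverse complement) is scored by the PBM enrichment score (E-score), a modified Wilcoxon-Mann-Whitney statistic from -0.5 to +0.5, computed with the Universal PBM Analysis Suite. Scale: above 0.35 generally sequence-specific binding.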

Row | Sequence | PBM E-score
1 | GCTTAGAA | -0.00669
2 | ATCGACCG | -0.223
3 | ATCCTGCA | -0.0119
4 | GGTGGGGA | -0.0925
5 | CCTTGTAC | 0.327
6 | GTACATTA | 0.316
7 | AGATGTAA | 0.382
8 | TGTAAACA | 0.461
9 | GTTTAACA | 0.41
10 | GTGGCCCA | -0.191
11 | ATGGTGAA | -0.0612
12 | AATATGTA | 0.386
13 | AAGTACAT | 0.383
14 | ACACGCCC | 0.371
15 | GATACTCA | -0.0664
16 | ACTGCCCA | -0.0607
17 | GGGATGTA | 0.328
18 | ACCGTGTA | 0.473
19 | ATAGTGGC | -0.192
20 | CATACATA | 0.329
21 | GTGTTTTA | 0.355
22 | CATTACTA | 0.225
23 | ACACGGGT | 0.391
24 | CATTAGAG | -0.127
25 | ATGTAGAG | 0.376

Row | Sequence | PBM E-score
26 | CTGTGTTC | 0.304
27 | GGTTTAGA | -0.168
28 | GAATAATA | 0.168
29 | CTGATGTA | 0.233
30 | GAATACAC | 0.451
31 | GAAGCTAA | -0.0677
32 | CACACAGA | 0.221
33 | GTGGGACA | -0.0285
34 | GCCTGTTA | 0.139
35 | ATTATGTG | 0.17
36 | TGTATAAA | 0.342
37 | CTCTAGAC | -0.116
38 | ATGGGAAT | 0.0681
39 | ATTGTGTC | 0.233
40 | AATACAAT | 0.249
41 | ATGTTGAA | 0.395
42 | CATAACAA | 0.323
43 | AATAACAT | 0.412
44 | AGAATCTC | -0.015
45 | GCTACATA | 0.255
46 | AGCATAGC | 0.0169
47 | TACATGAA | 0.45
48 | AGCGCGTA | 0.388
49 | CGTACACA | 0.347
50 | GTGTATGA | 0.262

Row | Sequence | PBM E-score
51 | CACATGCC | 0.209
52 | CTCGTGTA | 0.434
53 | ACTACAAG | 0.267
54 | ACCATGTA | 0.467
55 | GGCCAGCC | -0.192
56 | ACATGCTC | 0.388
57 | GGCGGTGA | -0.163
58 | ATCATGAA | -0.0623
59 | GGTGTAAC | 0.288
60 | CATGGGGC | 0.0176
61 | CCACACAA | -0.0216
62 | AAAACATC | 0.311
63 | CTCACACA | 0.114
64 | GAATACCC | -0.19
65 | AGGTCCAA | -0.112
66 | ATCGCGTG | 0.192
67 | TAACAAGA | 0.377
68 | GTTGTACA | 0.424
69 | CCTAGGCG | -0.303
70 | GATTCAAC | 0.0589
71 | CACAAACG | 0.241
72 | ACACGGTC | 0.397
73 | TAAATGTA | 0.38
74 | CGTGTGCA | 0.0955
75 | GCATGTGA | 0.263

Row | Sequence | PBM E-score
76 | ATTATGTA | 0.415
77 | ACCATGTG | 0.188
78 | GATTACCA | 0.087
79 | GTGTGAGA | 0.0378
80 | ACACGTGT | 0.432
81 | GGGTATCA | -0.118
82 | ATTACAGA | 0.333
83 | AACATGGA | 0.346
84 | CGCGTATC | 0.219
85 | CACACAAA | 0.126
86 | TGTTAACA | 0.426
87 | ATACGGTG | -0.0688
88 | AGCGGGGA | -0.24
89 | CTCATGTC | 0.295
90 | ACAATTCT | 0.156
91 | ACTACACC | 0.166
92 | GTGCTCAA | 0.197
93 | AATCGGTC | -0.081
94 | GCTTACAC | 0.362
95 | AGCCTCCT | -0.16
96 | AAGTAACA | 0.245
97 | GACTGACC | -0.192
98 | AATCCTTG | 0.103
99 | CAACTGCG | -0.126
100 | GTGTACAC | 0.415

Row | Sequence | PBM E-score
101 | GCGACTCA | -0.134
102 | AGACACGC | 0.147
103 | CGTGTAGC | 0.344
104 | ATTAAAAA | 0.249
105 | ATGACTCG | -0.0578
106 | AGCTGGAC | -0.0393
107 | ATAACAAG | 0.352
108 | TTTACAAA | 0.412
109 | CAACACGG | 0.386
110 | CCGATGTA | 0.155
111 | AACACAAT | 0.373
112 | ATTAACAA | 0.415
113 | CCAATGCG | -0.181
114 | GTATTAGA | 0.289
115 | CTGTATAC | 0.247
116 | GTTAACTA | 0.362
117 | AATACACT | 0.326
118 | GGGTTGGA | -0.133
119 | ACGTTAAC | 0.281
120 | AAATCCGG | -0.18
121 | CCTTGGGC | -0.362
122 | GTGTACTA | 0.311
123 | GTTCTGCA | 0.104
124 | AAATGTTA | 0.33
125 | CGCGTAAG | 0.369

Row | Sequence | PBM E-score
126 | GACCGTCC | -0.302
127 | ACCAGAAT | 0.0511
128 | CGTAAGAA | 0.106
129 | CTAACACC | 0.153
130 | CAACACGC | 0.367
131 | ACGCGCGT | 0.343
132 | CAGCAGCG | 0.0849
133 | ACTAAGTC | -0.157
134 | GGGCACTA | -0.105
135 | AATGTGTA | 0.371
136 | ACTTTAGA | -0.0293
137 | GCTGAAGC | -0.14
138 | CGATGTAG | 0.106
139 | ACAGTAAG | 0.064
140 | CAGGCCCA | -0.135
141 | AATACGCA | 0.385
142 | AGCTGCAA | -0.227
143 | AGGAAGAC | -0.0908
144 | ATGTACGA | 0.281
145 | TCATTAGA | 0.0985
146 | CAACACTA | 0.169
147 | AGCAGGCG | 0.046
148 | CCGCAGTA | -0.0882
149 | GGTTAACA | 0.412
150 | CGAAACCC | -0.121

Row | Sequence | PBM E-score
151 | CCGCGATC | -0.238
152 | TCATGTAA | 0.482
153 | AGAAGGCC | -0.213
154 | CTTGGCAA | -0.143
155 | CATGAGTC | 0.175
156 | TAAGGCCA | 0.0046
157 | AAACTGGG | -0.278
158 | TCAGGGCA | -0.0208
159 | CGTTACAG | -0.0046
160 | ACATACCA | 0.227
161 | CCACGGTA | -0.0423
162 | ATCAAAAA | 0.0225
163 | CTTACGCA | 0.341
164 | AAATTGCC | -0.0531
165 | AATCAACA | 0.37
166 | AGGTACAT | 0.288
167 | AATACACC | 0.307
168 | AATGCAGT | -0.00748
169 | GATGTACC | 0.135
170 | GTAAAAAA | 0.286
171 | CCAACACA | 0.248
172 | AAGTAAAC | 0.283
173 | CCATGTTC | 0.275
174 | CCAAGCAG | -0.127
175 | AACACGCA | 0.412
